Experimental data as given in ChEMBL document CHEMBL4513216, “Probing the Open Global Health Chemical Diversity Library for Multistage-Active Starting Points for Next-Generation Antimalarials” (ACS Infect Dis, 2020).
The campaign covered roughly 65,000 compounds. About 2,100 (3.2%) showed an effect of 50% or more. The median lay at about -52%. Many of the other results were omitted from the sample, so strong results are more common in it than they were.

The molecules below were run on Plasmodium falciparum (assay: Screen against P. falciparum Asexual Blood Stage (ABS), at 5uM). Details: tested at 5 uM.
Type: functional, Dd2

SMILES	INHIBITION [%]
c1cnn(C[C@@H]2C[C@@H]3CN(CC4CC4)CC[C@@H]3N2c2nccs2)c1	89.9
c1ccc(CN2CC[C@H]3CO[C@H](CNc4ncccn4)[C@H]3C2)nc1	-30.4
Cc1nnc([C@@H]2CC[C@@H]3[C@@H](CCN3Cc3ccccn3)O2)o1	-18
CO[C@H]1CCN(C2CCOCC2)C[C@@H]1Cc1ccccc1	78.7
Cc1ccc(C)c(N2CCN(CC3(O)CCNC3)CC2)c1 (stereo unspecified)	85.9
O=C1C[C@H]2[C@H](CCN2Cc2ccccn2)N1CC1CC1	-90.1
O=C1[C@H]2CN(Cc3ccoc3)C[C@@H]2CCN1Cc1cccnc1	-121
CCC(C)(C)n1nnnc1C(c1cccs1)N1CCc2ccccc2C1 (stereo unspecified)	73.9
CN1CCC2(CCCN(c3nccc(C(F)(F)F)n3)C2)CC1	79.4
CCN(CC)CCNC(=O)c1ccc(-n2ccc3ccccc32)s1	90.5
Cn1cc(CN2CCC[C@]3(C[C@@H](Oc4ccccn4)CO3)C2)cn1	-29.6
COc1cc(F)ccc1C(C(=O)O)N(C)CCN1CCOCC1 (stereo unspecified)	80.7
Cc1cc(CN2CC[C@H]3C[C@H](c4nc(C5CC5)cs4)O[C@@H]3C2)no1	-15.2
Fc1ccccc1CN1CCCC2(CCN(c3ncccn3)C2)C1 (stereo unspecified)	-15.8
O=C1NC[C@H]2CN(Cc3ccccn3)CCN12	-9.08
CC(C)(O)c1cn(C[C@H]2C[C@@H]3CCN2C[C@@H]3C(=O)N2CCOCC2)nn1	-62.4
CC(=O)N1CCCC2(CN(Cc3ccncc3)CCO2)C1 (stereo unspecified)	-47.6
Cc1ccc(CC(=O)N2CCCN(Cc3nccn3C)CC2)cn1	-72.4
CCc1cccc2c(CC(=O)N(C)CCN(C)C)c(C)[nH]c12	18.4
CC(C)(C)n1cc(C(=O)O)c(-c2ccc(F)cc2F)n1	-86.4
CC(C)C1CN(c2cccc(C#N)n2)CCCN1CC1CC1 (stereo unspecified)	84.3
Cc1ccc([C@]2(O)CC[C@H]3CN(Cc4ccncc4)C[C@H]32)nc1	-23.8
O=C(c1scc2c1OCCO2)N1CCOC(CCc2ccccc2)C1 (stereo unspecified)	88.7
COc1ccc(NC(=O)Nc2cnc(N3CCN(C)CC3)nc2)cc1Cl	87.9
Fc1ccccc1Sc1ccccc1CNC1=NCCN1	77.4
c1cnnc(N2CCCC2CNCc2nc(-c3cccs3)no2)c1 (stereo unspecified)	72.2

SMILES	INHIBITION [%]
CN(CCO)C[C@@H]1CN(Cc2ccccc2-c2ccccc2)C[C@@H]1CO	87.6
O=C(CN1CCN(C(=O)Cc2ccc3c(c2)OCCO3)CC1)NC1CC1	-148
Cc1cc(CNc2nccc(N)n2)c2[nH]c(C)c(C)c2c1	79.5
COc1cccc([C@H]2CN(C(C)=O)[C@@H]3CCN(Cc4ccsc4)C[C@H]23)c1	73.9
Cc1ccsc1CN(CCCN(C)C)Cc1ccccn1	77.9
c1ccc(CN2CCC3(CC2)CCN(Cc2cccnc2)C3)nc1	21
CN1CCCCC1c1cncc(Cl)n1 (stereo unspecified)	-143
CC(C)CN1CCNC(=O)C12CCN(C(=O)c1ccccn1)CC2	-97.5
CN1[C@@H]2CC[C@H]1CN(C(=O)c1ccc(-c3ccccc3)[nH]1)CC2	79.7
CC(Cn1cccn1)NCCS(=O)(=O)c1ccccc1 (stereo unspecified)	-87.3
O=C(CN1CCCC(c2ccn[nH]2)C1)Nc1nc2c(s1)CCC2 (stereo unspecified)	89.2
Cc1cc(Cl)ccc1C(=O)C1CCCN(Cc2cnc(N(C)C)s2)C1 (stereo unspecified)	-28.8
C[C@H]1CN2C[C@H](O)CC2CN1Cc1ccncc1 (stereo partly specified)	-85.4
Cc1cccc(CN2CC[C@@H]3[C@@H]2CCN3C(=O)Cc2ccsc2)n1	-115
Fc1cccnc1N1CCOCC2(CCCNC2)C1 (stereo unspecified)	34.8
O=S(=O)(C1CC1)N1CCOC2(CCCN(Cc3ccccn3)C2)C1 (stereo unspecified)	-97.5
C[C@H](N)Cn1nc(-c2cccs2)oc1=O	-106
c1cncc(NCCNC2CCCNC2)c1 (stereo unspecified)	-1.26
N#Cc1ccc(NCCc2n[nH]c(=O)[nH]2)cc1Cl	-36.1
Oc1ccc(Cl)cc1CNCc1cccc(C(F)(F)F)c1	89
CC(C)NC(=O)N1CCOC2(CNC2)C1	-131
COCC(=O)NC(C)Cc1cccc(OC)c1 (stereo unspecified)	-118
CC(C)(C)CN1CCCC2(CCN(C(=O)c3ccc(O)nc3)C2)C1 (stereo unspecified)	-154
Cc1noc(C)c1CN1CC[C@H]2OCC[C@@]2(C(=O)N(C)C)C1	-41.2
NC(CC1CCCCC1)c1ccccc1 (stereo unspecified)	55.4
